Test results published in PubChem BioAssay (NCATS).
Records with an inconclusive call do not appear. Active and inactive are the calls of the source. Calls come from the whole dose curve; as a rule, active = well fitted cell-killing curve with a large enough effect; inconclusive = small, poorly fitted or top-dose-only effect, or effect the other way; inactive = no such curve, though single readings can be large or run the other way.

Columns and labels:
[1] = Quantitative High-Throughput drug screen in 47 multiple myeloma cell lines against the NCATS MIPE library collection: MM1S_ATCC cell viability assay (AID 1918980); note: nearly all actives have a fitted effect of over 45% in size
How it was run: (§1)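 Myeloma cells (500/well) treated with MIPE 4.0 compounds for 48 h at 37 °C, 5% CO2. Viability read as ATP via CellTiter-Glo luminescence after 5 min at RT; DMSO-only wells = 100%, media-only = 0% viability.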

[2] = Quantitative High-Throughput drug screen in 47 multiple myeloma cell lines against the NCATS MIPE library collection: MM1R_ATCC cell viability assay (AID 1918981); note: nearly all actives have a fitted effect of over 35% in size
How it was run: as §1

[3] = Quantitative High-Throughput drug screen in 47 multiple myeloma cell lines against the NCATS MIPE library collection: KMS28PE_JCRB cell viability assay (AID 1918983); note: nearly all actives have a fitted effect of over 35% in size
How it was run: as §1

[4] = Quantitative High-Throughput drug screen in 47 multiple myeloma cell lines against the NCATS MIPE library collection: L363_DSMZ cell viability assay (AID 1918984); note: nearly all actives have a fitted effect of over 40% in size
How it was run: as §1

[5] = Quantitative High-Throughput drug screen in 47 multiple myeloma cell lines against the NCATS MIPE library collection: KMS34_JCRB cell viability assay (AID 1918985); note: nearly all actives have a fitted effect of over 40% in size
How it was run: as §1

[6] = Quantitative High-Throughput drug screen in 47 multiple myeloma cell lines against the NCATS MIPE library collection: OCIMY7_PLB cell viability assay (AID 1918987); conditions: OCI-MY7 myeloma viability, CellTiter-Glo ATP, 48 h; viability (% of DMSO): at 45.8 µM (top of the series); note: nearly all actives have a fitted effect of over 65% in size
How it was run: as §1

[7] = Quantitative High-Throughput drug screen in 47 multiple myeloma cell lines against the NCATS MIPE library collection: OCIMY5_PLB cell viability assay (AID 1918988); note: nearly all actives have a fitted effect of over 65% in size
How it was run: as §1

[8] = Quantitative High-Throughput drug screen in 47 multiple myeloma cell lines against the NCATS MIPE library collection: OPM1_PLB cell viability assay (AID 1918989); note: nearly all actives have a fitted effect of over 40% in size
How it was run: as §1

[9] = Quantitative High-Throughput drug screen in 47 multiple myeloma cell lines against the NCATS MIPE library collection: SKMM1_PLB cell viability assay (AID 1919863); conditions: SKMM1 myeloma viability, CellTiter-Glo ATP, 48 h; viability: active compounds read low; note: nearly all actives have a fitted effect of over 35% in size
How it was run: as §1

[10] = Quantitative High-Throughput drug screen in 47 multiple myeloma cell lines against the NCATS MIPE library collection: U266_ATCC cell viability assay (AID 1919864); note: nearly all actives have a fitted effect of over 35% in size
How it was run: as §1

[11] = Quantitative High-Throughput drug screen in 47 multiple myeloma cell lines against the NCATS MIPE library collection: XG6_PLB cell viability assay (AID 1919865); note: nearly all actives have a fitted effect of over 40% in size
How it was run: as §1

[12] = Quantitative High-Throughput drug screen in 47 multiple myeloma cell lines against the NCATS MIPE library collection: XG1_PLB cell viability assay (AID 1919866); note: nearly all actives have a fitted effect of over 35% in size
How it was run: as §1

[13] = Quantitative High-Throughput drug screen in 47 multiple myeloma cell lines against the NCATS MIPE library collection: VP6_DJ cell viability assay (AID 1919867); note: nearly all actives have a fitted effect of over 40% in size
How it was run: as §1

[14] = Quantitative High-Throughput drug screen in 47 multiple myeloma cell lines against the NCATS MIPE library collection: PE2_PLB cell viability assay (AID 1919869); note: nearly all actives have a fitted effect of over 35% in size
How it was run: as §1

[15] = Quantitative High-Throughput drug screen in 47 multiple myeloma cell lines against the NCATS MIPE library collection: PCM6_Riken cell viability assay (AID 1919870); note: nearly all actives have a fitted effect of over 30% in size
How it was run: as §1

[16] = Quantitative High-Throughput drug screen in 47 multiple myeloma cell lines against the NCATS MIPE library collection: RPMI8226_ATCC cell viability assay (AID 1919871); note: nearly all actives have a fitted effect of over 30% in size
How it was run: as §1

[17] = Quantitative High-Throughput drug screen in 47 multiple myeloma cell lines against the NCATS MIPE library collection: UTMC2_PLB cell viability assay (AID 1919868); conditions: CellTiter-Glo ATP luminescence, 48 h; viability (% of DMSO control): at 45.8 µM (top of the series); note: nearly all actives have a fitted effect of over 55% in size
How it was run: as §1

[18] = Quantitative High-Throughput drug screen in 47 multiple myeloma cell lines against the NCATS MIPE library collection: OPM2_DSMZ cell viability assay (AID 1919872); note: nearly all actives have a fitted effect of over 30% in size
How it was run: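 CellTiter-Glo luminescence (ATP) after 48 h compound exposure, 37C/5% CO2; 500 cells/well; MIPE 4.0 approved/investigational drugs pinned in; DMSO = 100%, media only = 0% viability.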

[19] = Quantitative High-Throughput drug screen in 47 multiple myeloma cell lines against the NCATS MIPE library collection: LP1_DSMZ cell viability assay (AID 1918982); note: nearly all actives have a fitted effect of over 35% in size
How it was run: as §1

Measured: Potency
Potency is the fitted concentration of half-maximal effect.

NC(=O)N1CCC(CC(=O)N2CCC([C@H]3c4ncc(Br)cc4CCc4cc(Cl)cc(Br)c43)CC2)CC1
active: [1] 16.6 µM | [2] 20.9 µM | [3] 18.7 µM | [4] 4.18 µM | [5] 20.9 µM | [6] 0.743 µM | [7] 9.35 µM | [8] 23.5 µM | [9] 18.7 µM | [10] 18.7 µM | [11] 16.6 µM | [12] 5.26 µM | [13] 13.2 µM | [14] 14.8 µM | [15] 20.9 µM | [16] 16.6 µM

N#Cc1c(NC(=O)c2cccc3ccccc23)sc2c1CCCC2
active: [1] 1.05 µM | [2] 0.743 µM | [3] 0.469 µM | [4] 0.296 µM | [5] 0.296 µM | [6] 0.187 µM | [7] 0.187 µM | [8] 0.469 µM | [9] 0.526 µM | [11] 0.148 µM | [12] 0.0833 µM | [13] 0.296 µM | [17] 0.418 µM | [14] 0.526 µM | [15] 0.296 µM | [16] 2.64 µM | [18] 0.743 µM

Cn1cc(C=CC(=O)c2cccc(F)c2)cc1C=CC(=O)NO
inactive: [16]
active: [1] 14.8 µM | [2] 16.6 µM | [4] 11.8 µM | [5] 16.6 µM | [6] 11.8 µM | [7] 14.8 µM | [8] 23.5 µM | [10] 14.8 µM | [11] 2.35 µM | [12] 5.9 µM | [14] 20.9 µM | [15] 18.7 µM | [18] 23.5 µM

CCOC(=O)C1=C(C)NC(=S)NC1c1cccc(O)c1 (stereo not drawn)
active: [1] 0.0418 µM | [2] 0.0296 µM | [3] 0.0833 µM | [5] 0.0833 µM | [6] 0.105 µM | [7] 0.0235 µM | [8] 0.0296 µM | [9] 0.0526 µM | [11] 0.0296 µM | [12] 0.0662 µM | [13] 0.0296 µM | [17] 0.0372 µM | [14] 0.0148 µM | [15] 0.0372 µM
inactive: [10]

CCc1c(O)cc(O)c(C(=O)c2ccc(OCCN3CCOCC3)c(OC)c2)c1CC(=O)N(CCOC)CCOC
active: [1] 1.48 µM | [2] 1.18 µM | [3] 1.18 µM | [5] 1.66 µM | [6] 3.32 µM | [7] 0.469 µM | [8] 0.662 µM | [9] 1.32 µM | [10] 1.05 µM | [11] 1.48 µM | [12] 1.18 µM | [13] 1.18 µM | [17] 0.935 µM | [14] 0.833 µM | [15] 1.32 µM

Cn1cc(-c2cnn3c(N)c(Br)c([C@H]4CCCNC4)nc23)cn1
active: [1] 0.332 µM | [2] 0.209 µM | [3] 13.2 µM | [4] 0.059 µM | [5] 0.935 µM | [6] 1.18 µM | [7] 0.332 µM | [8] 0.833 µM | [10] 7.43 µM | [11] 0.264 µM | [12] 0.526 µM | [13] 0.662 µM | [17] 0.662 µM | [14] 1.05 µM | [15] 0.662 µM | [16] 7.43 µM | [18] 14.8 µM

C[C@H](NCc1ccc(OCc2cccc(F)c2)cc1)C(N)=O
active: [1] 9.35 µM | [2] 7.43 µM | [19] 11.8 µM | [4] 1.48 µM | [5] 10.5 µM | [6] 3.32 µM | [7] 7.43 µM | [8] 2.64 µM | [9] 18.7 µM | [10] 7.43 µM | [11] 1.66 µM | [12] 3.72 µM | [17] 1.18 µM | [14] 2.09 µM | [15] 2.09 µM | [16] 16.6 µM | [18] 11.8 µM

COc1cccc2c1C(=O)c1c(O)c3c(c(O)c1C2=O)C[C@@](O)(C(C)=O)C[C@H]3O[C@H]1C[C@H](N)[C@H](O)[C@H](C)O1
active: [1] 0.0469 µM | [2] 0.0264 µM | [19] 0.209 µM | [4] 0.118 µM | [6] 0.418 µM | [7] 0.0469 µM | [8] 0.105 µM | [9] 0.166 µM | [11] 0.0469 µM | [12] 0.105 µM | [13] 0.0418 µM | [17] 0.0118 µM | [14] 0.0418 µM | [15] 0.0296 µM | [16] 0.235 µM

NC(=O)Nc1sc(-c2ccc(F)cc2)cc1C(N)=O
active: [1] 0.332 µM | [2] 4.69 µM | [3] 18.7 µM | [4] 0.0833 µM | [5] 2.64 µM | [6] 0.662 µM | [7] 2.09 µM | [8] 0.833 µM | [9] 11.8 µM | [10] 13.2 µM | [11] 0.0105 µM | [12] 0.0469 µM | [17] 0.743 µM | [14] 0.372 µM | [15] 0.833 µM | [16] 5.9 µM

CO[C@@H]1[C@@H](O)[C@H](O)[C@@H](n2c3c(Cl)cccc3c3c4c(c5c6cccc(Cl)c6[nH]c5c32)C(=O)NC4=O)O[C@@H]1CO
active: [1] 0.372 µM | [2] 0.526 µM | [19] 6.62 µM | [4] 1.05 µM | [5] 1.32 µM | [6] 0.148 µM | [7] 2.09 µM | [8] 2.09 µM | [9] 2.35 µM | [10] 1.48 µM | [11] 0.0743 µM | [12] 0.166 µM | [13] 0.662 µM | [17] 0.235 µM | [14] 1.05 µM | [15] 1.48 µM | [16] 2.35 µM | [18] 5.9 µM

CCOc1cc2ncc(C#N)c(Nc3ccc(OCc4ccccn4)c(Cl)c3)c2cc1NC(=O)C=CCN(C)C
active: [1] 0.526 µM | [2] 11.8 µM | [3] 13.2 µM | [4] 0.469 µM | [5] 10.5 µM | [6] 0.0526 µM | [7] 0.833 µM | [10] 13.2 µM | [11] 0.0187 µM | [12] 0.132 µM | [13] 1.18 µM | [17] 0.209 µM | [14] 5.26 µM | [15] 0.332 µM

COc1cc(CCc2cc(NC(=O)c3ccc(N4C[C@@H](C)N[C@@H](C)C4)cc3)n[nH]2)cc(OC)c1
active: [1] 20.9 µM | [2] 26.4 µM | [3] 13.2 µM | [5] 16.6 µM | [6] 18.7 µM | [7] 16.6 µM | [8] 14.8 µM | [11] 8.33 µM | [12] 14.8 µM | [13] 7.43 µM | [17] 4.18 µM | [15] 13.2 µM | [16] 18.7 µM | [18] 13.2 µM
